# Hits are enriched below; roughly 4.3% of the tested compounds scored in any of these assays.
# MITF act = activators of MITF-driven TRPM1 promoter activity in SK-MEL-5 cells | SK-MEL-5 TRPM1-promoter luciferase, 24 h; % of positive control, neutral wells = 0 | activation, % at 12.5 µM | 300,000 compounds, 0.75% hits;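 active means mean activation of at least 80% with every replicate also reaching 80%; inconclusive means mean reaches 80% but some replicate falls short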
# FGF22 binding = FGF22 (human) thermal shift binding | Q9HCT0 | recombinant FGF22 thermal shift, SYPRO orange fluorescence; percent of sucrose octasulfate shift, DMSO zero | activity (Tm shift, normalised), % at 9.99 µM | 340,000 compounds, 1.5% hits | AID 651658;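 active means mean Tm shift, scaled 0 neutral to 100 positive control, at about 1.3% or above, every replicate too, limit read from the data; inconclusive means no clear call, values can overlap the other calls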
# MLL AF4-AF9 inh = blocks AF4 peptide binding to human AF9; P42568; AlphaScreen, biotin-AF4 peptide binding to FLAG-AF9; inhibition, % at 10 µM; 350,000 compounds, 0.47% hits;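 active means every replicate reaching a set inhibition limit, whatever the replicate mean, cut at about 25% in these data; inconclusive means mean inhibition reaches that limit but some replicates miss it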
# Target sequence (P42568 whole entry, looked up): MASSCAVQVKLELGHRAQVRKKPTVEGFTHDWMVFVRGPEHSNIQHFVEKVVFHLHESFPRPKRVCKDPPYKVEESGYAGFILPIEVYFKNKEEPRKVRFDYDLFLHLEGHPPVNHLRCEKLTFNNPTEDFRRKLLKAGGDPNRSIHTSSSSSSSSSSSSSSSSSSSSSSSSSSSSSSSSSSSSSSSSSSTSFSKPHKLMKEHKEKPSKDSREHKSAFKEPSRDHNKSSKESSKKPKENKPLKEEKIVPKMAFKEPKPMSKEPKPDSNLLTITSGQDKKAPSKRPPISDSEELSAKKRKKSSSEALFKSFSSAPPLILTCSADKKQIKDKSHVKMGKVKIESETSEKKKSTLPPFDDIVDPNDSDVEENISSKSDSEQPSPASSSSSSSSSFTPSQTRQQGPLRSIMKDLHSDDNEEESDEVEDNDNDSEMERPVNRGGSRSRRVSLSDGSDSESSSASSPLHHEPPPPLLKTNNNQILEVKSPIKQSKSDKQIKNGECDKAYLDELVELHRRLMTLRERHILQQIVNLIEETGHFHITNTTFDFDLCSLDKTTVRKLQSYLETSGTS
# Wnt bcat act = activators of Wnt/beta-catenin signaling; activation, % at 9.35 µM; 300,000 compounds, 1.2% hits; Wnt/beta-catenin reporter cell assay, activator, plate reader; in the data active means activation above about 30%, passing the limit was not always enough; inconclusive means no clear call, values can overlap the other calls
# esBAF inh = inhibitors of esBAF chromatin remodeling in mouse ES cells | Bmi1-luciferase knock-in reporter, 24 h; 100% = twice the neutral-well signal | 350,000 compounds, 2% hits | reporter increase, % at 12.5 µM | AID 602393; in the data active means activation above about 40%; inconclusive means no clear call, values can overlap the other calls;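 further: a rise in the Bmi1 reporter signal indicates esBAF inhibition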
# SMARCA2 activ = activators of SMARCA2 function | MG213 cells, MMTV-luciferase reporter, dexamethasone, overnight | activation, % at 9.1 µM | 370,000 compounds, 1% hits | AID 652017; in the data active means activation above about 7.8%
# SMARCA2 act conf = confirmation of SMARCA2 (BRM) function activators | 3,500 compounds, 30% hits | activation, % at 9.1 µM | MG213 cells, MMTV-luciferase with dexamethasone, luminescence, overnight; MG213 cells expressing E1A, Rb sequestered; DMSO wells 0%, reference activator 100% | shares compounds with SMARCA2 activ;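 active means activation above its plate's cutoff, the mean activation of tested wells plus 3 SD, cut at about 7.9% in these data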
# VP16 Luc act = counter-screen for SMARCA2 activators: GAL4-VP16 luciferase reporter activation; shares compounds with SMARCA2 activ; HEK293 GAL4-VP16 pG5luc reporter, luciferase luminescence; scaled: DMSO wells 0%, SAHA wells 100%; activation, % at 9.1 µM; 3,500 compounds, 41% hits; AID 686939;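 active means activation above the solvent-only control well mean plus 3 SD, averaged across control plates, cut at about 5.2% in these data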
# Hits are given with their value; - = inactive; ? = inconclusive; . = not tested or not shown.
SMILES,MITF act,FGF22 binding,MLL AF4-AF9 inh,Wnt bcat act,esBAF inh,SMARCA2 activ,SMARCA2 act conf,VP16 Luc act
c1ccc(-c2cc(NCCN3CCCCC3)c3ccccc3n2)cc1,-,-,-,-,-,25,78,-
CC(=O)Nc1cc(-c2ccc(F)cc2)[nH]n1,-,-,-,-,.,11,-,-
COc1ccc(NC(=O)N[C@H]2CC[C@H](CCNC(=O)CCN3CCCCC3)O[C@H]2CO)cc1,.,-,-,.,-,.,.,.
CCCCCn1nnnc1C1(C)CCSCC(=O)N1Cc1ccco1 (stereo not drawn),.,.,.,.,.,8.4,-,-
CO[C@H]1CN(C)C(=O)c2cc(C#N)ccc2OC[C@H]2O[C@@H](CC[C@@H]2OC)CCN(C)C(=O)[C@H]1C,.,-,-,.,-,.,.,.
CC(=O)c1sc(NC(=O)c2ccc(C(C)(C)C)cc2)nc1C,-,-,-,-,-,8.2,8.0,18
CN(C)C(=O)c1cccc(-c2ccc([C@@H]3[C@H]4CN(S(C)(=O)=O)CCCCN4[C@H]3CO)cc2)c1,.,-,-,.,-,.,.,.
CC(NC(=O)c1cc(COc2ccccc2)on1)c1nccs1 (stereo not drawn),97,-,-,-,64,10,-,15
O=C(C[C@@H]1CC[C@H]2NC[C@@H](O)COC[C@@H]2O1)N1CCc2ccccc2C1,.,-,.,.,-,.,.,.
CCCN1[C@@H]2Cn3c(ccc(-c4ccccc4F)c3=O)[C@H]1[C@@H](C(=O)NCCOC)[C@@H]2CO,.,-,.,.,-,.,.,.
Cc1ccc(NC(=S)NCc2cccs2)c(C)c1,-,.,.,-,-,10.2,-,-
NC(=O)c1ncn([C@@H]2O[C@H](CNCc3cc(Br)ccc3OCc3ccccc3)[C@@H](O)[C@H]2O)n1,-,-,-,-,-,15.6,-,-
O=C(Nc1ccccc1F)N[C@@H]1CC[C@H](CCNS(=O)(=O)c2ccc(F)cc2)O[C@@H]1CO,.,-,-,.,-,.,.,.
CCCC(=O)Nc1nnc(SCC)s1,-,.,.,-,.,8.5,-,-
O=C(C[C@@H]1C[C@@H]2c3cc(NC(=O)NC4CCCCC4)ccc3O[C@@H]2[C@@H](CO)O1)NC1CCCC1,.,-,-,.,.,.,.,.
O=C1Nc2ccccc2/C1=N\N=C\c1ccc(O)c(O)c1,-,-,-,-,.,9.5,-,6.4
O=C(Cc1ccccc1F)Nc1ccc2c(c1)CCC2,129.0,-,-,-,71.7,11.5,-,6.6
CO[C@H]1CN(C)C(=O)c2cc(NC(=O)Cc3ccccc3)ccc2OC[C@H](C)N(C(=O)c2ccccc2F)C[C@@H]1C,.,-,-,.,-,.,.,.
C[C@H]1CN([C@@H](C)CO)S(=O)(=O)c2ccc(C#CC3CC3)cc2O[C@H]1CN(C)C(=O)c1cnccn1,.,-,-,.,-,.,.,.
CN(C)c1ccc(NC(=O)/C=C/c2ccccc2Cl)cc1,91.6,.,.,42.2,.,8.2,-,11.0
COc1ccc(-c2cnc3c(c2)C(=O)N([C@H](C)CO)C[C@@H](C)[C@@H](CN(C)Cc2ccccc2)O3)cc1,.,-,-,.,-,.,.,.
C[C@H](CO)N1C[C@H](C)[C@H](CN(C)S(=O)(=O)c2cccs2)Oc2ccc(NC(=O)Cc3ccccc3)cc2CC1=O,.,-,-,.,-,.,.,.
COc1ccc(-c2cc3ccc(OC)cc3cn2)cc1,-,-,-,-,-,-,.,.
COc1ccc(/C=C/S(=O)(=O)NCc2ccccc2)c(CNC(=O)OC(C)(C)C)c1,.,.,.,.,.,-,.,.
C[C@@H]1CCCCO[C@@H](CN(C)C(=O)Nc2ccc3c(c2)OCO3)[C@H](C)CN([C@@H](C)CO)C(=O)c2cc(NC(=O)Nc3ccc(F)cc3)ccc2O1,.,-,-,.,-,.,.,.
SMILES,MITF act,FGF22 binding,MLL AF4-AF9 inh,Wnt bcat act,esBAF inh,SMARCA2 activ,SMARCA2 act conf,VP16 Luc act
O=C(Nc1cccc(O)c1)c1c(O)c2ccccc2[nH]c1=O,.,-,-,-,-,10,-,9.3
Cc1ccc(C)c(N2CCN(c3cnn(-c4nc5ccccc5s4)c(=O)c3Cl)CC2)c1,-,.,.,-,-,9.3,-,6.5
COC(=O)c1ccc(-c2nc(-c3cccs3)no2)cc1,.,-,-,-,-,10.8,-,8.1
CCOC(=O)c1nn(-c2ccc(Cl)cc2)c2nnc(Cc3ccccc3)c(=O)n12,-,.,.,?,.,12,-,-
CCOC(=O)C1(CCOc2ccccc2)CCN(Cc2nccn2CC)CC1,-,-,-,-,.,-,.,.
c1cc2ccc3ccc(-n4cnnn4)c4ccc(c1)c2c34,-,.,.,-,.,8.7,-,-
O=c1cnnc(SCCc2ccccc2)[nH]1,-,.,.,-,-,8.2,-,-
C[C@H](CO)N1C[C@H](C)[C@@H](CN(C)C(=O)NC2CCCC2)Oc2ncc(C3=CCCCC3)cc2C1=O,.,-,-,.,-,.,.,.
COc1ccc(-c2nnc(SCC(=O)N/N=C(\C)c3ccc(-c4ccccc4)cc3)n2-c2ccc(C)cc2)cc1,.,.,.,.,.,-,.,.
CN(C(=O)c1ccc(NC(=O)Cc2cccc(NC(=O)C3CCN(C(=O)CCc4ccccc4)CC3)c2)cc1)C1CC1,.,-,-,-,.,-,.,.
Oc1ccc(/C=N/Nc2nccnc2Cl)cc1,-,.,.,47,-,13,-,7.5
Cc1ccc(CSc2ncn(-c3ccccc3)n2)cc1,-,.,.,-,-,-,.,.
C[C@H]1CN([C@@H](C)CO)C(=O)c2cc(NC(=O)CCN3CCOCC3)ccc2O[C@@H]1CN(C)C(=O)NC1CCCCC1,.,-,-,.,-,.,.,.
Cc1cccc(Cc2cnc(NC(=O)c3ccc(C)o3)s2)c1,87.6,.,.,51.4,.,10.6,-,-
COc1ccc(NC(=O)O/N=C/c2ccccc2Cl)cc1,-,-,-,-,.,10.4,-,-
CC(=O)c1ccc(N2CCN(C(=S)NCCCN(C)C)CC2)cc1,-,-,-,-,.,8.2,-,-
Fc1ccc2cnc(-c3ccsc3)cc2c1,.,-,-,-,.,-,.,.
Cc1ccc2nc(Cl)c3cc(C(=O)NCCCN4CCCC4)sc3c2c1,-,-,-,-,-,14,10,-
O=C(N/N=C/c1c[nH]c2ccccc12)c1ccccc1Cl,-,-,-,-,-,-,.,.
CC(C)NC(=O)N(C)C[C@@H]1Oc2c(NC(=O)c3ccc(-c4nccs4)cc3)cccc2C(=O)N([C@@H](C)CO)C[C@H]1C,.,-,-,.,-,.,.,.
O=C(O)c1cccc(Nc2ncnc3c2cnn3-c2ccccc2)c1,-,.,.,.,-,-,.,.
CCOC(=O)[C@]12CCCC3=C1N(CCC3)C(=O)[C@@H](CC(=O)NCc1ccc(OC)c(OC)c1)C2,.,.,.,.,.,8.0,-,-

# Compound activity: PubChem, several laboratories
